For two sequences, binding signal results are on record in article PMC7862700, “An all-to-all approach to the identification of sequence-specific readers for epigenetic DNA modifications on cytosine”.

Common to all, as to assay: DAPPL (digital affinity profiling via proximity ligation, sequencing); 10 mM Tris-HCl pH 7.5, 50 mM NaCl, 1 mM DTT, 4% glycerol, room temperature, 30 min; GST-TFs on glutathione beads, 16-mer random dsDNA library, 0.1% formaldehyde crosslink after washing; high values mean tight binding
Common to all, as to details: protein: recombinant; tags: N-terminal GST; dsDNA, one strand shown

Experiment [1] has as its target T1, FLI1 (Homo sapiens, UniProt Q01543 1-452).
T1 sequence: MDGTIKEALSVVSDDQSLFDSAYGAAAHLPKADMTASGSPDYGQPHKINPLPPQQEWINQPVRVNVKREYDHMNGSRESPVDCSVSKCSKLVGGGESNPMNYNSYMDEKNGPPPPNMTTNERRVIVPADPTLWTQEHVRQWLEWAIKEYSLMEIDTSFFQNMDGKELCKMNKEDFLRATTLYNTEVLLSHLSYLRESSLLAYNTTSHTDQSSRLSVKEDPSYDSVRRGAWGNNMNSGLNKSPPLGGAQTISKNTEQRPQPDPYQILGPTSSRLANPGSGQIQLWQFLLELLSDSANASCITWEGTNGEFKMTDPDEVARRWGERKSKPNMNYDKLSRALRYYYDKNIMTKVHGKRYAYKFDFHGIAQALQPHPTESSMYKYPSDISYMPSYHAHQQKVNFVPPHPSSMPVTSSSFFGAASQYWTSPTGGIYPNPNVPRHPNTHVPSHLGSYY
In short, it runs like this: (§1)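 Each value of binding signal is a hexamer's read frequency for a factor divided by the same hexamer's frequency in the tag-only sample. Barcoded, bead-captured GST fusions of human transcription factors made in yeast were pooled with that sample and incubated with 200 nmole of a random double-stranded 16-mer DNA library in Tris/NaCl/DTT/glycerol buffer at room temperature for 30 min. Washing, 0.1% formaldehyde crosslinking, proximity ligation, PCR and Illumina NextSeq500 sequencing followed.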

Experiment [2] has as its target T2, ELK1 (Homo sapiens, UniProt P19419 1-428).
T2 sequence: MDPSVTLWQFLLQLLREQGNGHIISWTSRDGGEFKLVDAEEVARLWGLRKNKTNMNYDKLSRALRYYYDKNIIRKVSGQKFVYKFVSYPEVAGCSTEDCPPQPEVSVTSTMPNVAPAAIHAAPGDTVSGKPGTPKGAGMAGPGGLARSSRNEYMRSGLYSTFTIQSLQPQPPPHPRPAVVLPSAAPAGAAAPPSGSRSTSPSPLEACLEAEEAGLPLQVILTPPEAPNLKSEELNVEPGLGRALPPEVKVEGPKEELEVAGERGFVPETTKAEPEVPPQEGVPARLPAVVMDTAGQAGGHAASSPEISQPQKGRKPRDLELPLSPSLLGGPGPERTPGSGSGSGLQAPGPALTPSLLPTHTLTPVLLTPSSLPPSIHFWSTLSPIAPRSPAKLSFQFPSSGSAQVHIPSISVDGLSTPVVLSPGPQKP
The procedure, abridged: as §1

In experiment [3] the target is T3, GABPA (Homo sapiens, UniProt Q06546 1-454).
T3 sequence: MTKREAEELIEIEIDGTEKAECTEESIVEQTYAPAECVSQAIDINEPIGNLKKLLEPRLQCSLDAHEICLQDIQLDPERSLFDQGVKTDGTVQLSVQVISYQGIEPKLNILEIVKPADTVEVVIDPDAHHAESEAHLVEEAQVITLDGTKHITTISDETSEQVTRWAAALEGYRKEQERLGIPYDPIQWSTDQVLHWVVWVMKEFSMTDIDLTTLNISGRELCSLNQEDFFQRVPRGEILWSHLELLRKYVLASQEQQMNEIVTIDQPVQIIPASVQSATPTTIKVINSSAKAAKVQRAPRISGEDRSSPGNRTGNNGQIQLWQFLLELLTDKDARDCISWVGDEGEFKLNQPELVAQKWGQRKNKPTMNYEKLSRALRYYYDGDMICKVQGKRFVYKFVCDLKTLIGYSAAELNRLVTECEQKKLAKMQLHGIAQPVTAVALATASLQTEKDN
In short, it runs like this:
as §1

Experiment [4] has as its target T4, ERG (Homo sapiens, UniProt P11308 1-479).
T4 sequence: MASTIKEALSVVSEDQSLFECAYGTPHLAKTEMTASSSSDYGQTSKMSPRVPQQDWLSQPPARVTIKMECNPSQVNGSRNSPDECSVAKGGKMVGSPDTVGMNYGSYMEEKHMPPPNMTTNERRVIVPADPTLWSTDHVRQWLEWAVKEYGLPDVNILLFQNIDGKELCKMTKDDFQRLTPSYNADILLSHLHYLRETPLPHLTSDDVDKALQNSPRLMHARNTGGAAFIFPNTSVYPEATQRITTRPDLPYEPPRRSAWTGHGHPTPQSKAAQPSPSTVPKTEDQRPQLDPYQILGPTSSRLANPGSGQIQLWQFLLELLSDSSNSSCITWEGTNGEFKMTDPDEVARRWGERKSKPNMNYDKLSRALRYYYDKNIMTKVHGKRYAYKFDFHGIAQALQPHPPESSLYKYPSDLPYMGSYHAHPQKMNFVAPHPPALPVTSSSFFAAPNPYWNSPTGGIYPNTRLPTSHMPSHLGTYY
In short, it runs like this:
as §1

The target of experiment [5] is ELF1 (Homo sapiens, UniProt P32519 1-619). In short, it runs like this:
as §1

In experiment [6] the target is T5, EHF (Homo sapiens, UniProt Q9NZC4 1-300).
T5 sequence: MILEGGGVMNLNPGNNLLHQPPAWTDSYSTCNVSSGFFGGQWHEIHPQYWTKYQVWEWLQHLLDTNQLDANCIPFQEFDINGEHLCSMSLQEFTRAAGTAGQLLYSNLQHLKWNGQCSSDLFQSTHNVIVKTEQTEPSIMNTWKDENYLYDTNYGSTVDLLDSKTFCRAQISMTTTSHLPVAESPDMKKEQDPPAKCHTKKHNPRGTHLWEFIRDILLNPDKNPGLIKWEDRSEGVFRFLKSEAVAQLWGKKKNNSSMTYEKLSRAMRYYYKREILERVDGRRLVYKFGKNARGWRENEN
The procedure, abridged:
as §1

In experiment [7] the target is SPI1 (Homo sapiens, UniProt P17947 1-270). In short, it runs like this: as §1
The target of experiment [8] is SPIB (Homo sapiens, UniProt Q01892 1-262). In short, it runs like this:
as §1

The target of experiment [9] is T6, ELK3 (Homo sapiens, UniProt P41970 1-407).
T6 sequence: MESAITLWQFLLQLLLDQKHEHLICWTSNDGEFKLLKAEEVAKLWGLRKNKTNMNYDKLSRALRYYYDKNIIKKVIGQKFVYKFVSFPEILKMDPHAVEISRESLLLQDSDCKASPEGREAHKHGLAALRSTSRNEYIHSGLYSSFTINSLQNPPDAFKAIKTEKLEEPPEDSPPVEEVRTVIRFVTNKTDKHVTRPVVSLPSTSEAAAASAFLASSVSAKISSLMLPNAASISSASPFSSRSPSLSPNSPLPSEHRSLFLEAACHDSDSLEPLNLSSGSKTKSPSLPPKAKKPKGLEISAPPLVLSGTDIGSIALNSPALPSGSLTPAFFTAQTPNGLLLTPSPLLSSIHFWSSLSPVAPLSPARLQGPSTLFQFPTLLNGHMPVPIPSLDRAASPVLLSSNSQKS
The procedure, abridged:
as §1

The target in experiment [10] is T7, FEV (Homo sapiens, UniProt Q99581 1-238).
T7 sequence: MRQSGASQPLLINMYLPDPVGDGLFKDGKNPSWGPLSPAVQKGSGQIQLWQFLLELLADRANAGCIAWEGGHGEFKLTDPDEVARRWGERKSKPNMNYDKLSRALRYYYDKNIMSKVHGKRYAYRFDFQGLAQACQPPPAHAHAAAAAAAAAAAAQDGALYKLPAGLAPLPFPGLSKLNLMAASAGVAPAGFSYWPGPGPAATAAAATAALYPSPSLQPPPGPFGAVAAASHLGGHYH
In short, it runs like this:
as §1

Experiment [11] addresses ETV5 (Homo sapiens, UniProt P41161 1-510). The procedure, abridged:
as §1

For experiment [12], the target named is T8, SPIC (Homo sapiens, UniProt Q8N5J4 1-248).
T8 sequence: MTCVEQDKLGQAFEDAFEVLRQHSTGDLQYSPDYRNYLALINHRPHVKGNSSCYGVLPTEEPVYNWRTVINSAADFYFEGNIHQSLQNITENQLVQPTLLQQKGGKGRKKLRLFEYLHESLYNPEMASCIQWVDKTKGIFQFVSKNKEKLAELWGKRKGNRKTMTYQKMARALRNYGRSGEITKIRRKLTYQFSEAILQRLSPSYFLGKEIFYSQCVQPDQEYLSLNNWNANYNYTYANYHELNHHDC
In short, it runs like this:
as §1

The target in experiment [13] is ELF4 (Homo sapiens, UniProt Q99607 1-663). In short, it runs like this: as §1
For experiment [14], the target named is T9, ELK4 (Homo sapiens, UniProt P28324-2 1-405).
T9 sequence: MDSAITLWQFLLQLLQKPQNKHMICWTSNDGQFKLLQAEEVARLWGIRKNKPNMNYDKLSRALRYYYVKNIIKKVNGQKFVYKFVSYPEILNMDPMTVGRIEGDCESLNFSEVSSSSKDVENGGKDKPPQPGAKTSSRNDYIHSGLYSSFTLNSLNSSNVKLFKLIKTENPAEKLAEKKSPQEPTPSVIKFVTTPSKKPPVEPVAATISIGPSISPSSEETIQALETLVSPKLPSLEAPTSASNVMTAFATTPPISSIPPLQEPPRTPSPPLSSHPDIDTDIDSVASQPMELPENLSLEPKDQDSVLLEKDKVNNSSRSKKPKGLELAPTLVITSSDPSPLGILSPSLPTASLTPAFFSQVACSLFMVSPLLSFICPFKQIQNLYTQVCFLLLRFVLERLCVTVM
The procedure, abridged:
as §1

Experiment [15] concerns the target T10, ETV2 (Homo sapiens, UniProt O00321 1-342).
T10 sequence: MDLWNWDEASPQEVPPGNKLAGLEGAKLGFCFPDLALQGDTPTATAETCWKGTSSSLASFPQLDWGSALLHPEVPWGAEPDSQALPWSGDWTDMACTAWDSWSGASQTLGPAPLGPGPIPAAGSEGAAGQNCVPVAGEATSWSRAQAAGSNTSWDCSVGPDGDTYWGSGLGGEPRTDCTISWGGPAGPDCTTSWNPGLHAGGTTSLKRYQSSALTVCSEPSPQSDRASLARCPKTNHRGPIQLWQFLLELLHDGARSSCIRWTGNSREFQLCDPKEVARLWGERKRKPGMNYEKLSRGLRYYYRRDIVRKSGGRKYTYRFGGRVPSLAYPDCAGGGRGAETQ
The procedure, abridged:
as §1

The target in experiment [16] is T11, ELF3 (Homo sapiens, UniProt P78545 1-371).
T11 sequence: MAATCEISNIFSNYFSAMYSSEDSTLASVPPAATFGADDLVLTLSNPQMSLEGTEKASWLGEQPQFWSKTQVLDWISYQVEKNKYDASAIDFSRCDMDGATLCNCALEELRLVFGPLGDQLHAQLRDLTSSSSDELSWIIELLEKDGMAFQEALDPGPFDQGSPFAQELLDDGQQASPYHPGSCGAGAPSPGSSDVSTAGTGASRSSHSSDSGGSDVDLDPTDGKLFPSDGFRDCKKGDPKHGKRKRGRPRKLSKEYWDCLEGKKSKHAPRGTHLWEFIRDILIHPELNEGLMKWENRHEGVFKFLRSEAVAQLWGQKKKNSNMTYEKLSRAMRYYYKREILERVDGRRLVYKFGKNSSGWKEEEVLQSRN
The procedure, abridged:
as §1

The target in experiment [17] is ETV1 (Homo sapiens, UniProt P50549 1-477). In short, it runs like this: as §1
Sequence of ETV1 (P50549 whole entry): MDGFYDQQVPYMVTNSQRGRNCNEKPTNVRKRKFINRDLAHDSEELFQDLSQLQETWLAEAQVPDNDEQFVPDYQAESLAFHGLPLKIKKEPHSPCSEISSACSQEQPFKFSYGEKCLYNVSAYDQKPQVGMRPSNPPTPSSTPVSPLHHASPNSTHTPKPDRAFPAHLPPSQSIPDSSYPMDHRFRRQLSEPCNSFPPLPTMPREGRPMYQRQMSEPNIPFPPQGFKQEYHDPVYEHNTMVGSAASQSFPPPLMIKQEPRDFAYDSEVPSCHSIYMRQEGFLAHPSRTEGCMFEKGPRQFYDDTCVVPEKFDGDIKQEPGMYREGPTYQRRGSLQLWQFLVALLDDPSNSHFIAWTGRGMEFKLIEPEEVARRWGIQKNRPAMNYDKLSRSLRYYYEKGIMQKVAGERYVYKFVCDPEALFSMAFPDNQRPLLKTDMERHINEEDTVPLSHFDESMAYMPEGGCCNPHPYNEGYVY

Sequence of ELF1 (P32519 whole entry): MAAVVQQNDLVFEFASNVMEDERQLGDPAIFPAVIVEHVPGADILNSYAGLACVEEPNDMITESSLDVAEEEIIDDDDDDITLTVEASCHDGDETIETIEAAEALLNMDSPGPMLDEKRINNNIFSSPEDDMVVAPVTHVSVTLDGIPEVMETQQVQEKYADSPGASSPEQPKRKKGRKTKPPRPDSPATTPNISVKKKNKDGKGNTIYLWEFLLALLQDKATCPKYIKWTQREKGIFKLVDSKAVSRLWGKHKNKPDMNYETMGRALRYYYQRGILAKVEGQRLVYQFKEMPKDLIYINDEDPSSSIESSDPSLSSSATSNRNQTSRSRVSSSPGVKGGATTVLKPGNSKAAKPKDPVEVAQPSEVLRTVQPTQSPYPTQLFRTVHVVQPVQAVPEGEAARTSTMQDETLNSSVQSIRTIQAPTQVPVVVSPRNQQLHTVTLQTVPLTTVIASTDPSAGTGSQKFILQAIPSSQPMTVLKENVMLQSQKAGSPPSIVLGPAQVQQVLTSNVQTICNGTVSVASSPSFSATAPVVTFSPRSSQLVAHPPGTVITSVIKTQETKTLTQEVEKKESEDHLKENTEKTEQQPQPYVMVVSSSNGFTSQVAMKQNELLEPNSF
Sequence of SPIB (Q01892 whole entry): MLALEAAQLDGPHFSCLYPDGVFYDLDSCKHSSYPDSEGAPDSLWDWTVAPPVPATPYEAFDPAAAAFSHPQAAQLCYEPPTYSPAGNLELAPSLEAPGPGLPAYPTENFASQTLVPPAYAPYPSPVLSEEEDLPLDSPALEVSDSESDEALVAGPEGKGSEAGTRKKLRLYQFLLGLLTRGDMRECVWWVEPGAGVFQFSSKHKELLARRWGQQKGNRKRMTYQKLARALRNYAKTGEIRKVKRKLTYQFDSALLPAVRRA
Sequence of ELF4 (Q99607 whole entry): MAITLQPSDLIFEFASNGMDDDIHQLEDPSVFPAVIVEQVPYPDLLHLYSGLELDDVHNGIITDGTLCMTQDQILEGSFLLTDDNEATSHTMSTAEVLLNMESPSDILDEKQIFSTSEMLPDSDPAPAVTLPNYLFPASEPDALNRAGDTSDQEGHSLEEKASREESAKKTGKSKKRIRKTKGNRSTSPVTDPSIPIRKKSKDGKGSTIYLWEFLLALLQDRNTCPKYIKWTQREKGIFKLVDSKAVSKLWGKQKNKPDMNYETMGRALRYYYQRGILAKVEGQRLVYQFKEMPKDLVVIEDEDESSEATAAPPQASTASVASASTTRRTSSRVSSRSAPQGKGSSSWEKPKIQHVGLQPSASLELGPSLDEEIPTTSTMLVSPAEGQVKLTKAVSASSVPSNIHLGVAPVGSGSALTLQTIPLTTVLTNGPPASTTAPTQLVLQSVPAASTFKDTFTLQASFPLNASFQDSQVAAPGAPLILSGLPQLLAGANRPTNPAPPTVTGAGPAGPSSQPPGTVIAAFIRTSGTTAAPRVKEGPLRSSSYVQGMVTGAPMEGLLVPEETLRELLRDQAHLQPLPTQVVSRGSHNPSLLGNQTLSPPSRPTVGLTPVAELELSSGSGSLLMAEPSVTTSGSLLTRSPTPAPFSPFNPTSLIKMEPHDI
Sequence of ETV5 (P41161 whole entry): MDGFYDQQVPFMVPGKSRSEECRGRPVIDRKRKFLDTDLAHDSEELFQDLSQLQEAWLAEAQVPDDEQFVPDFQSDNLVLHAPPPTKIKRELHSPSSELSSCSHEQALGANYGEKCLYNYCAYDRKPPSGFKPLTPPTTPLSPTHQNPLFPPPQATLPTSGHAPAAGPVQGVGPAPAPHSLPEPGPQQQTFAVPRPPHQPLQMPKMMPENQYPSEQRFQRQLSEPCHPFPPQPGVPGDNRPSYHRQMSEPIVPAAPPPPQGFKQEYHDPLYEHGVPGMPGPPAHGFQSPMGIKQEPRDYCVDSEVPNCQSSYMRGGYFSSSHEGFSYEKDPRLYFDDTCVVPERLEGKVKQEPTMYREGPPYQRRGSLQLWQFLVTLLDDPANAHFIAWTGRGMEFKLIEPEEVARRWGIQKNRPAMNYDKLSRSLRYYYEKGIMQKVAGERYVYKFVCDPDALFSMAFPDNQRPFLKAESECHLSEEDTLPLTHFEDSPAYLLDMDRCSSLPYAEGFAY

GTCCCC: the binding signal is 1.14 fold enrichment (6-mer frequency, TF over GST control) in experiment [1]; 1.29 fold enrichment (6-mer frequency, TF over GST control) in experiment [2]; 1.19 fold enrichment (6-mer frequency, TF over GST control) in experiment [3]; 1.23 fold enrichment (6-mer frequency, TF over GST control) in experiment [4]; 1.19 fold enrichment (6-mer frequency, TF over GST control) in experiment [5]; 1.28 fold enrichment (6-mer frequency, TF over GST control) in experiment [6]. The binding signal in experiment [7] was 1.23 fold enrichment (6-mer frequency, TF over GST control); in [8], 1.24 fold enrichment (6-mer frequency, TF over GST control); in experiment [9], 1.29 fold enrichment (6-mer frequency, TF over GST control); in experiment [10], 1.18 fold enrichment (6-mer frequency, TF over GST control); in experiment [11] it was 1.27 fold enrichment (6-mer frequency, TF over GST control); in experiment [12], 1.26 fold enrichment (6-mer frequency, TF over GST control). The binding signal in [13] is 1.2 fold enrichment (6-mer frequency, TF over GST control); in experiment [14] it was 1.26 fold enrichment (6-mer frequency, TF over GST control); in experiment [15], 1.22 fold enrichment (6-mer frequency, TF over GST control); in experiment [16], 1.38 fold enrichment (6-mer frequency, TF over GST control); in experiment [17], 1.29 fold enrichment (6-mer frequency, TF over GST control).

Take CAACCC: the binding signal is 1.15 fold enrichment (6-mer frequency, TF over GST control) in [1]; 1.22 fold enrichment (6-mer frequency, TF over GST control) in experiment [2]; 1.27 fold enrichment (6-mer frequency, TF over GST control) in experiment [3]; 1.21 fold enrichment (6-mer frequency, TF over GST control) in experiment [4]; 1.24 fold enrichment (6-mer frequency, TF over GST control) in experiment [5]; 1.16 fold enrichment (6-mer frequency, TF over GST control) in experiment [6]. Moreover, the binding signal in experiment [7] is 1.21 fold enrichment (6-mer frequency, TF over GST control); in experiment [8], 1.26 fold enrichment (6-mer frequency, TF over GST control); in experiment [9], 1.21 fold enrichment (6-mer frequency, TF over GST control); in experiment [10], 1.21 fold enrichment (6-mer frequency, TF over GST control); in [11], 1.23 fold enrichment (6-mer frequency, TF over GST control); in experiment [12] it was 1.23 fold enrichment (6-mer frequency, TF over GST control). The binding signal is 1.34 fold enrichment (6-mer frequency, TF over GST control) in [13]; 1.22 fold enrichment (6-mer frequency, TF over GST control) in experiment [14]; 1.17 fold enrichment (6-mer frequency, TF over GST control) in experiment [15]; 1.34 fold enrichment (6-mer frequency, TF over GST control) in [16]; 1.18 fold enrichment (6-mer frequency, TF over GST control) in experiment [17].
